Data reported in PubChem BioAssay (NCI).
Compounds without any hit were thinned out: in the full panel of roughly 83,000, 20% have a hit.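 96-well plates, one dose, 48 hours. Percent growth reported; active if below 10.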 Values without a mark were called inactive. Activity calls are given as the source filed them.

These molecules were tested on T-47D breast (assay: NCI-60 one-dose screen, 48 h (100 = growth as untreated, 0 = no growth, -100 = all killed)). Details: 10 µM.
Description: Growth inhibition of the T-47D human tumor cell line is measured as a screen for anti-cancer activity. Cells are grown in 96 well plates and exposed to the test compound for 48 hours. Compounds are tested at a single concentration, which is 10^-5 M for most compounds. The reported endpoint is percent growth (GI% or GIPRCNT), where numbers from 0 - 100% represent growth inhibition, and numbers from -100% - 0 represent cell death. For example, a value of 40 represents 60% growth inhibition. A value of 0 means no net growth occurred over the course of the experiment. A value of -40 indicates 40% of cells at the beginning of the experiment died by the end of the experiment. A value of -100 means all cells are dead at the end of the experiment.
NCI-60 Human Tumor Cell Lines Screen was performed using the standard one-dose NCI protocol, which is described in more detail at https://dtp.cancer.gov/discovery_development/nci-60/default.htm.
Compounds with GIPRCNT values below 10 were considered active. Activity score was based on GIPRCNT using the following formula: […]
Score is 0 for GIPRCNT values of 100 or above, 50 for GIPRCNT values of 0, and 100 for GIPRCNT values of -100.

Structure (SMILES) | growth
CC(C)(C)[Si](C)(C)OC1[C@@H](CNC(=O)NC(=O)CCl)O[C@@H](n2cnc3c(N)ncnc32)[C@H]1O[Si](C)(C)C(C)(C)C (stereo not given in full) | 13.5%
CN([N-]C(=O)CC(=O)[N-]N(C)C(=S)c1ccccc1)C(=S)c1ccccc1.[Cu+2] | -52.7% (active)
COc1ccc(OC)c(C2C(C#N)=C(N)Oc3cc(O)ccc32)c1 (stereo not given) | 86.7%
O=C1N/C(=C\c2ccccc2)c2ncccc21 | 79.5%
O=C1c2ccccc2-c2nnc(-c3ccc(Br)cc3)cc21 | 52.7%
CC(=O)Nc1ccccc1-c1n[nH]c(=O)[nH]c1=O | 97.5%
COC(=O)C1C2CC3c4[nH]c5cc(OC)ccc5c4CCN3CC2CC(OC2CCCCO2)C1OC (stereo not given) | 108%
C[C@H]1C(=O)C23CCC1C[C@@]21O[C@@H]2C(C)(C)C=CC(=O)C23COC1=O | 98.4%
CCOC(=O)c1c(Cl)c2c(n1Cc1cc(OC)cc(OC)c1)-c1oncc1CCC2 | 51.7%
O=c1onc(-c2ccccc2)c2ccccc12 | 97.8%
COC(=O)c1c2c(c(C)[n+]([O-])c1C)C(=O)C(NCc1ccc(O)cc1)=CC2=O | -7.43% (active)
Clc1nc(-c2ccccn2)nc2sc3c(c12)CCCCCC3 | 42.2%
C=C1CC[C@@H]2[C@@](C)(CCC[C@]2(C)C(=O)O)[C@@H]1CC[C@H](CO)CCO | 90.5%
Cn1c2c(cc(S(=O)(=O)c3ccccc3)c1=O)CCc1c-2cnn1-c1ccccc1Cl | 68%
C1CCC([PH+](C2CCCCC2)C2CCCCC2[PH+](C2CCCCC2)C2CCCCC2)CC1.O=C(C1[CH-]CCCC1)C1CCCC[N-]1.[Au] (stereo not given) | 10.3%
C[C@@H](Oc1cc(-c2cnn(C3CC4(CNC4)C3)c2)cnc1N)c1c(Cl)ccc(F)c1Cl | 43.3%
CCN1CCN(c2nc3ccccc3c3c(=O)c4cc(F)ccc4sc23)CC1 | 65.1%
COc1ccc(S(=O)(=O)ON=C2C=C(C)C(=O)C(C)=C2)cc1 | 40.3%
CCOC(=O)C1=C(C)N2C(=NC3=C(CCCC/C3=C\c3cc(OC)c(OC)c(OC)c3)C2c2cc(OC)c(OC)c(OC)c2)S1 (stereo not given) | 45.9%
CC(=O)N(CC(O)CO)c1c(I)c(C(=O)NCCO)c(I)c(C(=O)NCC(O)CO)c1I (stereo not given) | 101%

Structure (SMILES) | growth
COc1ccc(-c2[nH]ncc2Nc2cc(OC)c(OC)c(OC)c2)cc1 | 18%
COc1ccc(C2CC(c3cc(OC)c(OC)c(OC)c3)=NN2c2ccc(S(N)(=O)=O)cc2)cc1 (stereo not given) | 55.9%
Cc1nc(NC(=O)COc2cccc(/C=C3\COc4ccccc4C3=O)c2)sc1C | 53.2%
O=C(O)C[C@H](O)C[C@H](O)/C=C/c1c(C2CC2)nc2ccccc2c1-c1ccc(F)cc1 | 95.9%
O=C(Nc1ccc(Cl)c(Cl)c1)OCn1ncc2ccc([N+](=O)[O-])cc21 | 80%
FC(F)(F)c1cc(CNc2nc(Cl)ncc2Br)cc(C(F)(F)F)c1 | 82.1%
O=C(Nc1ccc(F)cc1)c1ccc(C(=O)Nc2ccc(F)cc2)cc1 | 99.1%
CC(=O)OC[C@]1(C)C=C2C(=O)[C@](C)(O)C3(CC3)C(C)=C2[C@H]1OC(C)=O | 73.6%
Cc1nc(NN)c([N+](=O)[O-])c(NN)n1 | 103%
Nc1nc2c(s1)CCc1c-2c(Br)n(Cc2ccccc2)c1Br | 34.3%
CCN1CCN(C(=S)SCC(=O)Nc2nc3ccc(OC)cc3s2)CC1 | 86.6%
NC(=O)c1cccc(-n2ccc3cc(NC(=O)Nc4ccc(Cl)c(Cl)c4)ccc32)n1 | 49.3%
COC(=O)/C=C1/CCC2C3CCC4=CC(=O)C(Br)CC4(C)C3C(=O)CC12C (stereo not given) | 54.8%
NS(=O)(=O)c1cc(Br)c2c(c1)S(=O)(=O)NCN2 | 102%
O=C1c2cc(S(=O)(=O)O)ccc2C(=O)c2c1cccc2[N+](=O)[O-] | 103%
CCCCC(CCCC)(S(=O)(=O)CC)S(=O)(=O)CC | 101%
CCOC(=O)c1sc(NC(=O)CN2CCC(Cc3ccccc3)CC2)nc1C | 101%
Cc1nc2cc(Nc3nc(NCCO)nc(Nc4ccc(F)cc4)n3)ccc2n1Cc1ccccc1 | 65.3%
O=C(N/N=C(\CS(=O)(=O)c1ccccc1)c1cc2ccccc2oc1=O)c1ccccc1 | 101%
CCN1C(=O)C2(Nc3ccccc3S2)c2cc(C)ccc21 (stereo not given) | 93.5%
